Screening data: PubChem BioAssay, Broad Institute
Not all results are given here.
aSyn UTR act = Activators via SNCA 5'UTR binding, MLPCN | alpha-synuclein 5'UTR reporter, activators screen | 7.1% of 300,000 active | activity score, % (tested at 7.5 µM), hits read low; in the data active means activity score below about -60%
An asterisk follows results filed as active.

SMILES	aSyn UTR act
COc1ccc(NC(=O)C/C(C)=N/NC(=O)c2ccccn2)c(OC)c1	-107*
CC(=O)Nc1ccc2nc(-c3ccco3)[nH]c2c1	-73*
COc1ccc(NC(=O)COc2ccccc2)c(OC)c1	-115*
N/C(=N\OC(=O)c1ccc2c(c1)OCO2)c1ccncc1	-102*
CC(=O)Nc1nc(C)c(-c2csc(Nc3ccccn3)n2)s1	-114*
O=Cc1ccc(O)c2ncccc12	63
CCCCCCn1c(SCCC)nc2c1c(=O)[nH]c(=O)n2C	47
Nc1nc(-c2ccccc2)cn1/N=C/c1ccccc1	-138*
O=C(Nc1ccc(OC(F)(F)F)cc1)c1ccc2nccnc2c1	-112*
CNc1sc(C(=O)c2cccs2)c(N)c1-c1nc2ccccc2s1	-157*
O=C(Nc1cccc(-c2ccc(N3CCOCC3)nn2)c1)c1ccc([N+](=O)[O-])cc1	-99*
COc1cccc(C2Nc3ccccc3C(=O)N2Cc2ccccc2)c1 (stereo not given)	79
COc1ccc(Oc2nnc(C)c3ccccc23)cc1	-175*
COc1ccc(NC(=O)Nc2ccc(C(C)C)cc2)cc1	-75*
N#CC1(c2ccc(NC(=O)c3ccccc3)cc2)CCCC1	-89*
Cc1ccc(Nc2nc(NCCO)c3ccccc3n2)cc1C	-76*
CC(=O)Nc1ccc(-c2cn3c(n2)SCC3)cc1	-83*
CC(=O)c1cccc(NC(=O)CSCc2ccccc2)c1	-100*
Cc1ccc(-n2nc3ccc(NC(=O)C(C)C)cc3n2)cc1	-137*
COc1ccc(NC(=O)c2onc(C)c2Cl)cc1	-124*
Clc1cccc(N/N=C/c2ccc(N3CCOCC3)s2)c1	-167*
Cc1cc(C(=O)NC2Cc3ccccc3C2)c(C)o1	-137*
CC(C)(C)c1csc(NC(=O)Nc2ccccc2)n1	-141*
c1ccc(CSc2ncn(-c3ccccc3)n2)cc1	-138*
O=C(/C(N=Nc1cccc(C(F)(F)F)c1)=C(/O)c1cccs1)C(F)(F)F	-62*
SMILES	aSyn UTR act
O=C(CSc1nc2ccc(Cl)cc2[nH]1)c1ccc2c(c1)OCO2	-67*
O=C(c1cc2c(=O)n3ccccc3nc2s1)N1CCOCC1	-98*
Nc1ccc(-c2nc3c(Cl)cc(N)cc3[nH]2)cc1	85
COc1cccc2c1C(=O)c1c(O)c3c(c(O)c1C2=O)C[C@](O)(C(C)=O)C[C@H]3O[C@@H]1C[C@@H](N)[C@@H](O)[C@@H](C)O1	111
Cc1csc(NC(=O)c2ccc(S(=O)(=O)N3CCCC3)cc2)n1	-62*
Cc1ccc(-c2nnc(Cc3ccc([N+](=O)[O-])cc3)o2)cc1	-120*
Cc1ccc(S(=O)(=O)c2nc(S(C)(=O)=O)sc2N2CCOCC2)cc1	-72*
Cc1ccc(OCCn2c(=O)sc3ccccc32)cc1	-115*
C/C=C/C=C/C(=O)Nc1nccs1	-77*
COc1ccc(Br)cc1/C=C/C(=O)Nc1ccc(C)cc1	-86*
COc1cccc(Nc2ncnc3sccc23)c1	-118*
COc1ccc(/C=C2\CC/C(=C\c3ccc(OC)c(OC)c3)C2=O)cc1OC	-74*
Nc1nonc1-n1nnc(C(=O)N/N=C/c2ccc(OCc3ccccc3F)cc2)c1CNc1ccccc1	-75*
Cc1ccc2[nH]c3ccccc3c(=O)c2c1	-93*
CCC(C)c1ccc(NC(=S)NN2CCOCC2)cc1 (stereo not given)	-99*
Cc1ccc2oc(=O)n(CCCOc3ccccc3)c2c1	-69*
O=C(c1cc(-c2ccc(Cl)cc2Cl)on1)N1CCOCC1	80
Cc1ccc(NC(=O)Cc2nc(CSc3nnc(-c4ccc5c(c4)OCO5)o3)cs2)cc1	-77*
COc1cccc(C2Nc3ccccc3C(=O)N2c2ccc(F)cc2)c1O (stereo not given)	-99*
Cc1ccc(-n2ncc3c(NCc4cccnc4)ncnc32)cc1C	-90*
N#CCn1cc(/C=N/NC(=O)c2cc3c(ccc4ccccc43)o2)c2ccccc21	-112*
Cc1nc2c(-c3ccc(F)cc3)cnn2c2c1CCC2	-87*
CCCN1CCN(C(=O)c2cc(COc3ccc(F)c(F)c3)on2)CC1	-74*
COc1cccc(NC(=O)C2COc3ccccc3O2)c1 (stereo not given)	-201*
Cc1cc(=O)oc2c(C(=O)/C=C\c3cccs3)c(O)ccc12	-89*
SMILES	aSyn UTR act
N#Cc1ccc(/C=C(\C(=O)C(=O)O)c2ccc3ccccc3n2)cc1	-76*
Cc1cccc(C(=O)N[C@H](C(=O)Nc2nc3ccccc3[nH]2)C(C)C)c1	96
Cc1cccc(NCCC(=O)c2ccc(Br)cc2)c1	-94*
Cc1ccc(NC(=O)OC(C)CNC(=O)Oc2cccc(C)c2)cc1 (stereo not given)	-93*
c1ccc2c(-c3csc(-c4ccncc4)n3)c[nH]c2c1	-141*
CC1CCCCN1C(=O)CSc1nc2ccsc2c(=O)n1Cc1ccccn1 (stereo not given)	-120*
COc1cc(C(=O)N/N=C(\c2ccccc2)c2ccccn2)cc(OC)c1OC	81
Cc1cc(C)nc(Sc2ncnc3c2oc2ccccc23)n1	-64*
COc1cccc(/C=N/NC(=O)c2[nH]nc3c2CCc2ccccc2-3)c1	-69*
O=C(NC(=S)Nc1cccc2cccnc12)c1cccs1	-63*
COc1cc(/C=C2\SC(N)=NC2=O)cc(OC)c1	-64*
Cc1cc(C)c2nc(NNC(=O)c3ccc(S(=O)(=O)N4CCCC(C)C4)cc3)sc2c1 (stereo not given)	73
COc1ccc(O)c(-c2cc(-c3ccccc3Cl)[nH]n2)c1	-115*
O=C(Nc1nc2c(F)cc(F)cc2s1)c1ccccn1	73
O=C(Nc1cccc(O)c1)c1c(O)c2ccccc2[nH]c1=O	-92*
Cc1ccc(-c2cc(C(=O)Nc3ccc4c(c3)OCCO4)c3ccccc3n2)cc1	-74*
Cc1ccc(-c2nc3ccccc3n2C)o1	-155*
COc1cccc(Oc2nnnn2-c2ccccc2)c1	-180*
Cc1ccccc1C(=O)O/N=C(\N)c1ccc([N+](=O)[O-])cc1	-127*
O=C(N/N=C/c1ccc(Br)s1)c1ccc([N+](=O)[O-])cc1	84
Cc1c(C(=O)Nc2ccc(Cl)cc2)c2ccccn2c1CCc1ccncc1	-115*
CC(Oc1c(Cl)cccc1Cl)C1=NCCN1 (stereo not given)	-80*
Cc1cccc(NCc2ccc(Br)cc2)n1	-66*
O=C1NC(=Nc2ccc3ccccc3c2)S/C1=C/c1ccco1	-91*
Cc1ccc(N=c2c([N+](=O)[O-])nn(-c3ccccc3)n2O)c(C)c1	-195*
SMILES	aSyn UTR act
Cc1ccn2c(C(=O)CSc3ccccc3)c(C)nc2c1	-65*
O=C(COC(=O)c1ccccc1Cl)NCCC1=CCCCC1	-79*
O=C(NC1CC1)c1sc2cc(Cl)ccc2c1Cl	-97*
CCc1ccc(C(=O)CSc2ncn[nH]2)cc1	-115*
CCN(CCn1cccn1)C(=O)CCc1nnc(C2(c3ccc(Cl)cc3)CCC2)o1	-86*
Cc1ccc(NC(=O)C2COc3ccccc3O2)nc1 (stereo not given)	-106*
Cc1onc(-c2ccccc2Cl)c1C(=O)Nc1nc2c(s1)CCCC2	-121*
CN1CCN(c2nc(Nc3cccc(C(F)(F)F)c3)nc(N3CCOCC3)n2)CC1	-69*
COc1ccccc1-c1ccc(SCc2ccccc2F)nn1	-74*
CC(=O)Nc1ccc(N=Nc2ccccc2)cc1	-179*
COc1ccc(C2=NCN(c3ccc(C)cc3)C(=S)N2)cc1	-138*
